Test results as given in PubChem BioAssay.
Values without a mark were called inactive. Calls of active or inactive are those of the source. Unless noted, the rule behind the calls is not given here.

Tested on: not listed separately
Experiment: HepG2 cytotoxicity, primary screen, cytotoxicity control for P. falciparum antimalarial project, cell-based, ATP luminescence (AID 2303;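 active = inhibition above 50%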;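 note: 0% = DMSO wells and 100% = digitonin-killed cells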)
Conditions: HepG2 viability, 24-48 h, at 10 µM, hits give high values
`CC(C)(C)c1ccc(NC(=O)c2ccc(CN3CCCN(Cc4cccc(Cl)c4)CC3)cc2)cc1` gave an inhibition of 43%. With `CC1(C)[C@H]2CC[C@@H](CNc3nc(NCCc4cnc[nH]4)nc(Nc4ccc5c(c4)OCO5)n3)[C@@H]1C2` the inhibition was 3%. With `Cc1cc(C2CCN(CCCCNC(=O)c3ccc(NC(=O)c4ccc(Cl)cc4)cc3)CC2)c(C)cc1OCc1ccccn1` the inhibition was 18%. Compound `Oc1ccc(CCCNc2nc(NCc3ccccc3-c3ccccc3)nc(NC3CCNCC3)n2)cc1` has an inhibition of -1%. `CCC(=Cc1cccc([N+](=O)[O-])c1)C(=O)NCC1CCN(c2nc(N)c3cc(OC)c(OC)cc3n2)CC1` gave an inhibition of 25%. Compound `NCCCCc1c(-c2ccc(Cl)c(Cl)c2)[nH]c2ccc(Cl)cc12` has an inhibition of 33%. `CCCCN(C(=O)c1ccccc1C)c1nnc(-c2ccccc2C)s1` gave an inhibition of 10%. For `Cc1cccc2[nH]c(-c3ccc(-c4cccc(NC(=O)COc5ccccc5C(N)=O)c4)s3)nc12`, the inhibition was 80% (active). `COc1ccc2nccc([C@@H](O)CN3CCC(NC(=O)c4nc(Cl)c(Cl)c(N)c4Cl)CC3)c2c1` gave an inhibition of 16%. `Cc1cc(N2CCCC2)nc(Nc2ccc(NC(=O)c3ccc(Br)o3)cc2)n1` gave an inhibition of 17%. Compound `Cn1c(=N)cc(-c2ccc(Br)cc2)c2c(=O)[nH]c(N)nc21` has an inhibition of 5%. `CCC(C)(C)NC(=O)C(c1cccc(OC)c1)N(C(=O)CNC(=O)c1cccs1)c1ccc2c(c1)OCCO2` (stereo not given) gave an inhibition of -7%. For `Oc1ccccc1CCNCC1CCc2ccccc2C1` (stereo not given), the inhibition was 37%. `COc1ccc2nccc([C@@H](O)CN3CCC(NCc4ccc(OC)c(NC=O)c4)CC3)c2c1` showed an inhibition of 0%. Compound `CCCN(Cc1ccc(OCC)cc1)Cc1cc(=O)c2cc(Cl)ccc2[nH]1` has an inhibition of 47%. Work on `COc1cc(NCCCCCNc2cc(Cl)nc3ccccc23)nc2ccccc12` yielded an inhibition of 17%. With `FC(F)(F)c1ccc2nc(-c3cccc(-c4cccc(CN5CCN(c6ccncc6)CC5)c4)c3)[nH]c2c1` the inhibition was 93% (active). For `CN1CCN(CCCN(Cc2csc(-c3ccc(CNCc4ccccc4)cc3)n2)S(=O)(=O)c2ccccc2)CC1`, the inhibition was 17%. `O=S1(=O)NC2(CCN(CCc3ccc(Cl)cc3)CC2)Nc2cc(F)cc(F)c21` showed an inhibition of 7%. With `O=C(NCCCN1CCCC1=O)c1cnc(N2CCC(Oc3ccccc3)CC2)c(Cl)c1` the inhibition was 7%. `COc1ccc(C(=O)Nc2cc(Br)c3c(c2)CNCC3)cc1Br` gave an inhibition of 25%. `NC(Cc1ccc(Cl)cc1)=NCCN1CCCCCC1` showed an inhibition of -8%. Work on `CC1CCCC(NC(=O)CCOc2ccccc2)C1` (stereo not given) yielded an inhibition of -14%. `Cc1noc(-c2ccc(NC[C@@H](C)NC[C@H](O)c3cccc(Cl)c3)cc2)n1` showed an inhibition of 11%. With `COc1ccc(NC(=O)Nc2cccc(-c3ccncc3)c2)cc1N1CCN(C)CC1` the inhibition was 9%. Work on `Cc1cc(N2CCCN(CC3CCCCC3)CC2)nc(Nc2ccc(Br)cc2)n1` yielded an inhibition of 24%. `CCCNCc1ccc(-c2ccc(CN(CCOC)C(=O)c3cscn3)cc2)nc1` gave an inhibition of 13%. In the case of `CC(=O)Nc1ccc(Cl)c(Cl)c1`, the inhibition is reported as 5%. With `O=C(Nc1ccc(CN2CCCCC2)cc1)c1ccc(COc2ccc([N+](=O)[O-])cc2)o1` the inhibition was 12%. `CCOc1ccc(/C=C/C(=O)Nc2cccc3c2CCN(C)C3)cc1` gave an inhibition of -2%. Compound `Cc1cc(NN=Cc2ccc(F)cc2)c2cccc(C)c2n1` has an inhibition of 7%. In the case of `COc1ccc(CNC(=O)c2cnc3c(O)cccc3c2Nc2cccc(NC(=O)c3ccc(F)cc3)c2)cc1`, the inhibition is reported as 50% (active). In the case of `CCCCOc1cc2[nH]cc(C(=O)OCC)c(=O)c2cc1OCCCC`, the inhibition is reported as -9%. In the case of `OC(Cn1ccnc1)(c1ccc(Cl)cc1Cl)C1CCCCC1` (stereo not given), the inhibition is reported as 7%. With `O=C(c1cccs1)N1CCN(c2ccc([N+](=O)[O-])c(NC3CC3)c2)CC1` the inhibition was -5%. For `CC(=O)Nc1cccc(C(=O)Nc2cccc(-c3ccc(-c4nc5ccc(F)cc5[nH]4)s3)c2)c1`, the inhibition was 88% (active). In the case of `C=C1C[C@@H](n2cnc3c(NC(=O)c4ccccc4)ncnc32)[C@@H](F)[C@@H]1OC(c1ccccc1)(c1ccccc1)c1ccccc1`, the inhibition is reported as 16%. `CS(=O)(=O)Nc1ccc2[nH]cc(C3CCN(CC4CCC(NC(=O)/C=C/c5ccc(Cl)c(Cl)c5)CC4)CC3)c2n1` (stereo not given) showed an inhibition of 2%. `CN1CCN(c2ccnc3ccc(NC(=O)Nc4ccc(-c5ccccc5)cc4)cc23)CC1` gave an inhibition of -10%. `CCC[C@@H]([C@@H](CC(C)C)C(=O)N[C@@H](CCCCNC(=O)c1ccccn1)C(=O)Nc1nccs1)N(O)C=O` gave an inhibition of -23%.

Target: L-lactate dehydrogenase (Plasmodium falciparum (isolate CDC / Honduras)) (UniProt Q27743)
Sequence (Q27743 whole entry, looked up): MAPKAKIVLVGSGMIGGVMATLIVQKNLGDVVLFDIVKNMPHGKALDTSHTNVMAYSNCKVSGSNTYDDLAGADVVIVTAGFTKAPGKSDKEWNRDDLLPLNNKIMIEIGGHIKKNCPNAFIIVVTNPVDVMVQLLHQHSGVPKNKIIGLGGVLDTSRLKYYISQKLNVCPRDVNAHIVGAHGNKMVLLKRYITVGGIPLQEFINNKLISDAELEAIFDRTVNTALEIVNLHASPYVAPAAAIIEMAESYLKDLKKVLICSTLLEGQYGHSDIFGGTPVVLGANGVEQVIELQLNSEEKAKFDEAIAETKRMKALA
Experiment: PfLDH activity inhibition – cell lysate, 3D7 strain, counter-screen for P. falciparum growth inhibition project (AID 2304);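 note: 0% = vehicle and 100% = reference inhibitor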
Conditions: P. falciparum 3D7 crude extract, LDH APAD/NBT absorbance; at 2 µM; hits give high values
Compound `CC(C)(C)c1ccc(NC(=O)c2ccc(CN3CCCN(Cc4cccc(Cl)c4)CC3)cc2)cc1` has an inhibition of -3%. In the case of `CC1(C)[C@H]2CC[C@@H](CNc3nc(NCCc4cnc[nH]4)nc(Nc4ccc5c(c4)OCO5)n3)[C@@H]1C2`, the inhibition is reported as -4%. For `Cc1cc(C2CCN(CCCCNC(=O)c3ccc(NC(=O)c4ccc(Cl)cc4)cc3)CC2)c(C)cc1OCc1ccccn1`, the inhibition was 3%. `Oc1ccc(CCCNc2nc(NCc3ccccc3-c3ccccc3)nc(NC3CCNCC3)n2)cc1` gave an inhibition of 6%. Work on `CCC(=Cc1cccc([N+](=O)[O-])c1)C(=O)NCC1CCN(c2nc(N)c3cc(OC)c(OC)cc3n2)CC1` yielded an inhibition of 6%. `NCCCCc1c(-c2ccc(Cl)c(Cl)c2)[nH]c2ccc(Cl)cc12` showed an inhibition of -9%. With `CCCCN(C(=O)c1ccccc1C)c1nnc(-c2ccccc2C)s1` the inhibition was 2%. In the case of `Cc1cccc2[nH]c(-c3ccc(-c4cccc(NC(=O)COc5ccccc5C(N)=O)c4)s3)nc12`, the inhibition is reported as -6%. With `COc1ccc2nccc([C@@H](O)CN3CCC(NC(=O)c4nc(Cl)c(Cl)c(N)c4Cl)CC3)c2c1` the inhibition was 2%. `Cc1cc(N2CCCC2)nc(Nc2ccc(NC(=O)c3ccc(Br)o3)cc2)n1` showed an inhibition of 0%. Compound `Cn1c(=N)cc(-c2ccc(Br)cc2)c2c(=O)[nH]c(N)nc21` has an inhibition of 1%. In the case of `CCC(C)(C)NC(=O)C(c1cccc(OC)c1)N(C(=O)CNC(=O)c1cccs1)c1ccc2c(c1)OCCO2` (stereo not given), the inhibition is reported as -7%. With `Oc1ccccc1CCNCC1CCc2ccccc2C1` (stereo not given) the inhibition was 0%. With `COc1ccc2nccc([C@@H](O)CN3CCC(NCc4ccc(OC)c(NC=O)c4)CC3)c2c1` the inhibition was 3%. With `CCCN(Cc1ccc(OCC)cc1)Cc1cc(=O)c2cc(Cl)ccc2[nH]1` the inhibition was 1%. `COc1cc(NCCCCCNc2cc(Cl)nc3ccccc23)nc2ccccc12` gave an inhibition of -3%. Work on `FC(F)(F)c1ccc2nc(-c3cccc(-c4cccc(CN5CCN(c6ccncc6)CC5)c4)c3)[nH]c2c1` yielded an inhibition of 3%. With `CN1CCN(CCCN(Cc2csc(-c3ccc(CNCc4ccccc4)cc3)n2)S(=O)(=O)c2ccccc2)CC1` the inhibition was 7%. Work on `O=S1(=O)NC2(CCN(CCc3ccc(Cl)cc3)CC2)Nc2cc(F)cc(F)c21` yielded an inhibition of -1%. `O=C(NCCCN1CCCC1=O)c1cnc(N2CCC(Oc3ccccc3)CC2)c(Cl)c1` showed an inhibition of -2%. `COc1ccc(C(=O)Nc2cc(Br)c3c(c2)CNCC3)cc1Br` gave an inhibition of 7%. `NC(Cc1ccc(Cl)cc1)=NCCN1CCCCCC1` gave an inhibition of -2%. Work on `CC1CCCC(NC(=O)CCOc2ccccc2)C1` (stereo not given) yielded an inhibition of -2%. With `Cc1noc(-c2ccc(NC[C@@H](C)NC[C@H](O)c3cccc(Cl)c3)cc2)n1` the inhibition was -1%. In the case of `COc1ccc(NC(=O)Nc2cccc(-c3ccncc3)c2)cc1N1CCN(C)CC1`, the inhibition is reported as 5%. `Cc1cc(N2CCCN(CC3CCCCC3)CC2)nc(Nc2ccc(Br)cc2)n1` showed an inhibition of -1%. `CCCNCc1ccc(-c2ccc(CN(CCOC)C(=O)c3cscn3)cc2)nc1` showed an inhibition of 2%. `CC(=O)Nc1ccc(Cl)c(Cl)c1` gave an inhibition of 9%. With `O=C(Nc1ccc(CN2CCCCC2)cc1)c1ccc(COc2ccc([N+](=O)[O-])cc2)o1` the inhibition was -1%. `CCOc1ccc(/C=C/C(=O)Nc2cccc3c2CCN(C)C3)cc1` gave an inhibition of 0%. In the case of `Cc1cc(NN=Cc2ccc(F)cc2)c2cccc(C)c2n1`, the inhibition is reported as -6%. Compound `COc1ccc(CNC(=O)c2cnc3c(O)cccc3c2Nc2cccc(NC(=O)c3ccc(F)cc3)c2)cc1` has an inhibition of 2%. Work on `CCCCOc1cc2[nH]cc(C(=O)OCC)c(=O)c2cc1OCCCC` yielded an inhibition of -2%. Work on `OC(Cn1ccnc1)(c1ccc(Cl)cc1Cl)C1CCCCC1` (stereo not given) yielded an inhibition of 7%. In the case of `O=C(c1cccs1)N1CCN(c2ccc([N+](=O)[O-])c(NC3CC3)c2)CC1`, the inhibition is reported as 2%. Work on `CC(=O)Nc1cccc(C(=O)Nc2cccc(-c3ccc(-c4nc5ccc(F)cc5[nH]4)s3)c2)c1` yielded an inhibition of -1%. `C=C1C[C@@H](n2cnc3c(NC(=O)c4ccccc4)ncnc32)[C@@H](F)[C@@H]1OC(c1ccccc1)(c1ccccc1)c1ccccc1` showed an inhibition of -5%. Compound `CS(=O)(=O)Nc1ccc2[nH]cc(C3CCN(CC4CCC(NC(=O)/C=C/c5ccc(Cl)c(Cl)c5)CC4)CC3)c2n1` (stereo not given) has an inhibition of -5%. For `CN1CCN(c2ccnc3ccc(NC(=O)Nc4ccc(-c5ccccc5)cc4)cc23)CC1`, the inhibition was -7%. For `CCC[C@@H]([C@@H](CC(C)C)C(=O)N[C@@H](CCCCNC(=O)c1ccccn1)C(=O)Nc1nccs1)N(O)C=O`, the inhibition was -3%.
